Calls of active or inactive are those of the source. How the source made its calls: active means hit-call score of the fitted dose curve at least 0.9, where 1 is the maximum; inactive means score below 0.9.
How the values were obtained:
[1] = target: Transcription factor E2F1 (Homo sapiens) (UniProt Q01094); experiment: ATG_E2F_CIS: Attagene CIS-FACTORIAL HepG2 Assay for human E2F Transcription Factor 1 (AID 2282935); settings: HepG2 Attagene cis-reporter, E2F reporter RNA transcripts; actives raise or lower the signal
Transcription factor E2F1 (Homo sapiens), sequence (Q01094 whole entry, looked up): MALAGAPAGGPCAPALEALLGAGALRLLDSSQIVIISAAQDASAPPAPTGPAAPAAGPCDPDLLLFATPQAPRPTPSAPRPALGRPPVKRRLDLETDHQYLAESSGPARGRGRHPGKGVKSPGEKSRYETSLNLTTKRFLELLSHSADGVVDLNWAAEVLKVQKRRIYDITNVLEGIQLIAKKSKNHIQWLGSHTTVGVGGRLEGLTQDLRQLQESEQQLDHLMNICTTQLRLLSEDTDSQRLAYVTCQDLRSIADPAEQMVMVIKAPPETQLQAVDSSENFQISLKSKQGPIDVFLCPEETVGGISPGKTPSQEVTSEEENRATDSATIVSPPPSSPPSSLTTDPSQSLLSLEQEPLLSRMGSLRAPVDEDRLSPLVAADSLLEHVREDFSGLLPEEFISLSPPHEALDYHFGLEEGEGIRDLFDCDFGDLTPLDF
In short: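 Measures reporter transcript levels via RT-PCR with capillary electrophoresis detection in HepG2 cells harboring cis-regulated reporter units; 24 h post-dose; bidirectional curve fitting with DMSO as baseline.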

[2] = ATG_M_61_CIS: Attagene CIS-FACTORIAL HepG2 Assay for M61 Transcription Factor (Internal Marker) (AID 2282937); settings: HepG2 Attagene CIS-FACTORIAL M61 internal marker reporter; actives raise or lower the signal
In short: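 Endogenous transcription factor activity in HepG2 is read through transiently transfected cis-element reporter units. After 24 h dosing, RNA undergoes reverse transcription, PCR and primer extension with 6-FAM before capillary electrophoresis; DMSO-referenced bidirectional fit.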

[3] = ATG_EGR_CIS: Attagene CIS-FACTORIAL HepG2 Assay for human Early Growth Response 1 (EGR1) (AID 2282938); settings: HepG2 Attagene CIS-FACTORIAL EGR reporter mRNA; actives raise or lower the signal
In short: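 Activity is taken as induction or loss of reporter mRNA versus DMSO, fitted bidirectionally. Transcripts from cis-regulated reporter units in transiently transfected HepG2 were measured after 24 h by RT-PCR with capillary electrophoresis.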

[4] = ATG_M_19_CIS: Attagene CIS-FACTORIAL HepG2 Assay for M19 Transcription Factor (Internal Marker) (AID 2282939); settings: HepG2 Attagene CIS-FACTORIAL M19 internal marker reporter; actives raise or lower the signal
In short: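 Following a 24 h exposure, RNA from transfected HepG2 cells was reverse-transcribed, PCR-amplified with reporter-specific primers, end-labelled with 6-FAM and HpaI-digested before capillary separation. Values represent gain or loss versus DMSO.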

[5] = ATG_ERE_CIS: Attagene CIS-FACTORIAL HepG2 Assay for Estrogen Response Element (ERE) (AID 2282940); settings: HepG2 ERE cis-reporter, Attagene RNA transcript; actives raise or lower the signal
In short: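 HepG2, transient cis-reporter units, 24 h exposure. RNA isolated, oligo(dT) RT, reporter-specific PCR, FAM extension, HpaI cut, CE detection. Gain/loss-of-signal vs DMSO.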

[6] = target: Hepatocyte nuclear factor 3-beta (Homo sapiens) (UniProt Q9Y261); experiment: ATG_FoxA2_CIS: Attagene CIS-FACTORIAL HepG2 Assay for human Forkhead box A2 (FOXA2) (AID 2282942); settings: HepG2 cis-reporter transcription factor activity, 24 h; actives raise or lower the signal
Hepatocyte nuclear factor 3-beta (Homo sapiens), sequence (Q9Y261 whole entry, looked up): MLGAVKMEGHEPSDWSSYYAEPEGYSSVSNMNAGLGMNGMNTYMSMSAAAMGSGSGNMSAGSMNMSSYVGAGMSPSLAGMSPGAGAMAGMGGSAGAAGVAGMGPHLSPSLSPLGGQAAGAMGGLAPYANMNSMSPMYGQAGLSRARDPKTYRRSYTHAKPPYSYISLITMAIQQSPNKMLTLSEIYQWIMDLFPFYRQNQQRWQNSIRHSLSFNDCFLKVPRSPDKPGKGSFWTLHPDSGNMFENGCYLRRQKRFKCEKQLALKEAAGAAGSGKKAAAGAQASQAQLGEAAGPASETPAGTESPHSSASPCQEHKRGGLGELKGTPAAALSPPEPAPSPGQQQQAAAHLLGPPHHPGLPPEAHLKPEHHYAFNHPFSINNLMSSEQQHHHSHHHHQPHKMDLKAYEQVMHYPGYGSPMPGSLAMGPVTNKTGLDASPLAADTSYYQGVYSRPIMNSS
In short: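 Reporter transcript induction is measured by fluorescence after capillary electrophoresis of RT-PCR products from HepG2 cells exposed 24 h. Cis-regulated reporter units report endogenous factor activity; curves fitted both directions against DMSO.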

[7] = ATG_FoxO_CIS: Attagene CIS-FACTORIAL HepG2 Assay for human Forkhead box O (FoxO) (AID 2282943); settings: HepG2 Attagene cis-reporter, FoxO element, mRNA; actives raise or lower the signal
In short: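 Transfected HepG2 reporter cells exposed to test chemical for 24 h; reporter RNA measured by reverse transcription, PCR and fluorescent capillary electrophoresis; curves fitted for increases and decreases against DMSO.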

[8] = ATG_GATA_CIS: Attagene CIS-FACTORIAL HepG2 Assay for human GATA Binding Protein (AID 2282944); settings: HepG2 GATA cis-element reporter, Attagene multiplex mRNA; actives raise or lower the signal
In short: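 DMSO serves as negative control and baseline for bidirectional fitting of reporter mRNA changes. HepG2 cells bearing transiently transfected cis-promoter reporters were exposed 24 h; transcripts detected via RT-PCR and capillary electrophoresis.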

[9] = ATG_E_Box_CIS: Attagene CIS-FACTORIAL HepG2 Assay for human Enhancer Box (E-box) (AID 2282936); settings: HepG2 E-box cis-reporter transcription, actives raise or lower the signal
In short: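 First, HepG2 cells receive multiple cis-regulated reporter constructs by transient transfection. Next, chemicals are applied for 24 h. Finally, reporter mRNA is quantified via RT-PCR and capillary electrophoresis, with DMSO as baseline.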

[10] = ATG_Ets_CIS: Attagene CIS-FACTORIAL HepG2 Assay for human Erythroblast Transformation Specific (ETS) (AID 2282941); settings: HepG2 ETS cis-reporter transcription, actives raise or lower the signal
In short: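 HepG2 cells transiently transfected with cis-promoter reporter transcription units were dosed for 24 h; reporter mRNA was measured by RT-PCR, 6-FAM primer extension, HpaI digestion and capillary electrophoresis, with bidirectional fitting against DMSO baseline.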

Structure (SMILES)	outcome [1]	outcome [2]	outcome [3]	outcome [4]	outcome [5]	outcome [6]	outcome [7]	outcome [8]	AC50 [5]	outcome [9]	outcome [10]	AC50 [3]	AC50 [10]	AC50 [9]
N#Cc1c(Cl)cccc1Cl	inactive	inactive	inactive	inactive	inactive	inactive	inactive	inactive	–	–	–	–	–	–
CC1(C)C(C=C(Cl)Cl)C1C(=O)OC(C#N)c1cccc(Oc2ccccc2)c1 (centres undefined)	inactive	inactive	inactive	inactive	–	inactive	inactive	inactive	14.6 µM (active)	–	–	–	–	–
O=P(O)(O)CCCl	inactive	inactive	inactive	inactive	inactive	inactive	inactive	inactive	–	inactive	inactive	–	–	–
CS(=O)(=O)c1cc(C(F)(F)F)ccc1C(=O)c1cnoc1C1CC1	inactive	inactive	inactive	inactive	inactive	inactive	inactive	inactive	–	–	inactive	–	–	–
CO/N=C(/C1=NOCCO1)c1ccccc1Oc1ncnc(Oc2ccccc2Cl)c1F	inactive	inactive	–	inactive	inactive	inactive	inactive	inactive	–	inactive	inactive	2.61 µM (active)	–	–
COCC(=O)N(c1c(C)cccc1C)C(C)C(=O)OC (centres undefined)	inactive	inactive	inactive	inactive	inactive	inactive	inactive	inactive	–	inactive	inactive	–	–	–
CC(C)=CC1C(C(=O)OCc2coc(Cc3ccccc3)c2)C1(C)C (centres undefined)	inactive	inactive	inactive	inactive	–	inactive	inactive	inactive	13.1 µM (active)	–	–	–	–	–
COP(=S)(OC)Oc1ccc([N+](=O)[O-])c(C)c1	inactive	inactive	–	inactive	–	inactive	inactive	inactive	13.7 µM (active)	inactive	–	28.9 µM (active)	–	–
Cc1c(COC(=O)[C@@H]2[C@H](/C=C(\Cl)C(F)(F)F)C2(C)C)cccc1-c1ccccc1	inactive	inactive	inactive	inactive	–	inactive	inactive	inactive	20.9 µM (active)	–	–	–	–	–
N#Cc1c[nH]cc1-c1cccc2c1OC(F)(F)O2	–	inactive	inactive	inactive	–	inactive	inactive	inactive	5.84 µM (active)	inactive	–	–	29 µM (active)	–
COc1cc(OC)nc(NC(=O)NS(=O)(=O)c2ncccc2OCC(F)(F)F)n1	inactive	inactive	inactive	inactive	inactive	inactive	inactive	inactive	–	inactive	inactive	–	–	–
O=C(Nc1ccccc1-c1ccc(Cl)cc1)c1cccnc1Cl	–	inactive	inactive	inactive	inactive	inactive	inactive	inactive	–	inactive	inactive	–	–	–
CSC(=O)c1c(C(F)F)nc(C(F)(F)F)c(C(=O)SC)c1CC(C)C	inactive	inactive	inactive	inactive	–	inactive	inactive	inactive	3.83 µM (active)	inactive	–	–	–	–
COP(=O)(OC)O/C(C)=C/C(=O)N(C)C	inactive	inactive	inactive	inactive	–	inactive	inactive	inactive	23.5 µM (active)	inactive	–	–	–	–
COc1ccc(-c2ccccc2)cc1NNC(=O)OC(C)C	inactive	inactive	inactive	inactive	inactive	inactive	inactive	inactive	–	–	–	–	–	–
CCNC(=O)NC(=O)C(C#N)=NOC	inactive	inactive	inactive	inactive	–	inactive	inactive	inactive	50 µM (active)	–	inactive	–	–	–
CCCCC(C#N)(Cn1cncn1)c1ccc(Cl)cc1 (centres undefined)	inactive	inactive	inactive	inactive	inactive	inactive	inactive	inactive	–	–	inactive	–	–	–
CNC(=O)Oc1cccc2ccccc12	inactive	inactive	inactive	inactive	–	inactive	inactive	inactive	50 µM (active)	–	–	–	–	–
CCCCC(O)(Cn1cncn1)c1ccc(Cl)cc1Cl (centres undefined)	inactive	inactive	–	inactive	–	inactive	inactive	inactive	12.6 µM (active)	–	–	50 µM (active)	–	50 µM (active)
CC1(C)CON(Cc2ccccc2Cl)C1=O	inactive	inactive	inactive	inactive	–	inactive	inactive	inactive	50 µM (active)	–	–	–	–	–
CC(C)(C)C(=O)C(Oc1ccc(Cl)cc1)n1cncn1 (centres undefined)	inactive	inactive	inactive	inactive	–	inactive	inactive	inactive	20 µM (active)	inactive	–	–	–	–
CC(C)Oc1cccc(NC(=O)c2ccccc2C(F)(F)F)c1	inactive	inactive	inactive	inactive	–	inactive	inactive	inactive	13.3 µM (active)	inactive	inactive	–	–	–
COC(=O)NC(=S)Nc1ccccc1NC(=S)NC(=O)OC	–	inactive	inactive	inactive	inactive	inactive	inactive	inactive	–	inactive	inactive	–	–	–
CNC(=O)N(C)c1nnc(C(C)(C)C)s1	–	inactive	inactive	inactive	inactive	inactive	inactive	inactive	–	inactive	inactive	–	–	–

Structure (SMILES)	outcome [1]	outcome [2]	outcome [3]	outcome [4]	outcome [5]	outcome [6]	outcome [7]	outcome [8]	AC50 [5]	outcome [9]	outcome [10]	AC50 [3]	AC50 [10]	AC50 [9]
O=C(O)c1c(Cl)ccc2cc(Cl)cnc12	inactive	inactive	inactive	inactive	inactive	inactive	inactive	inactive	–	inactive	inactive	–	–	–
COP(=S)(OC)SCn1nnc2ccccc2c1=O	inactive	inactive	–	inactive	inactive	inactive	inactive	inactive	–	–	–	23.7 µM (active)	–	–
CN=C=S	inactive	inactive	inactive	inactive	inactive	inactive	inactive	inactive	–	–	inactive	–	–	–
Cc1cnc(C2=NC(C)(C(C)C)C(=O)N2)c(C(=O)O)c1 (centres undefined)	inactive	inactive	inactive	inactive	inactive	inactive	inactive	inactive	–	–	–	–	–	–
CN/C(=N\[N+](=O)[O-])NCc1cnc(Cl)s1	inactive	inactive	inactive	inactive	inactive	inactive	inactive	inactive	–	–	–	–	–	–
CC(C)N1C(=O)N(c2ccccc2)CSC1=NC(C)(C)C	inactive	inactive	inactive	inactive	inactive	inactive	inactive	inactive	–	–	–	–	–	–
CC(C)Nc1nc(Cl)nc(NC(C)C)n1	inactive	inactive	inactive	inactive	inactive	inactive	inactive	inactive	–	–	–	–	–	–
CCN(CC)c1nc(C)cc(OP(=S)(OC)OC)n1	inactive	inactive	–	inactive	–	inactive	inactive	inactive	12.7 µM (active)	–	–	50 µM (active)	–	–
CC(C)NC(=O)N1CC(=O)N(c2cc(Cl)cc(Cl)c2)C1=O	inactive	inactive	inactive	inactive	–	inactive	inactive	inactive	20.6 µM (active)	inactive	inactive	–	–	–
O=C1C2CC=CCC2C(=O)N1SC(Cl)(Cl)Cl (centres undefined)	inactive	inactive	inactive	inactive	inactive	inactive	inactive	inactive	–	–	–	–	–	–
OC(c1ccc(Cl)cc1)(c1ccc(Cl)cc1)C(Cl)(Cl)Cl	inactive	inactive	inactive	inactive	inactive	inactive	inactive	inactive	–	–	inactive	–	–	–
Nc1c(Cl)c(Cl)nc(C(=O)O)c1Cl	inactive	inactive	inactive	inactive	inactive	inactive	inactive	inactive	–	inactive	inactive	–	–	–
COCc1cnc(C2=NC(C)(C(C)C)C(=O)N2)c(C(=O)O)c1 (centres undefined)	–	inactive	inactive	inactive	inactive	inactive	inactive	inactive	–	–	–	–	–	–
CC(C)C1(C)N=C(c2ncccc2C(=O)O)NC1=O (centres undefined)	–	inactive	inactive	inactive	inactive	inactive	inactive	inactive	–	inactive	–	–	–	–
Nc1cnn(-c2ccccc2)c(=O)c1Cl	–	inactive	inactive	inactive	inactive	inactive	inactive	inactive	–	–	–	–	–	–
Clc1nc(Cl)nc(Nc2ccccc2Cl)n1	–	inactive	inactive	inactive	inactive	inactive	inactive	inactive	–	inactive	–	–	–	–
CS(=O)(=O)c1ccc(C(=O)C2C(=O)CCCC2=O)c([N+](=O)[O-])c1	–	inactive	inactive	inactive	inactive	inactive	inactive	inactive	–	inactive	inactive	–	–	–
CCCC(=NOCC)C1=C(O)CC(CC(C)SCC)CC1=O (centres undefined)	–	inactive	inactive	inactive	inactive	inactive	inactive	inactive	–	–	–	–	–	–
CCC(C)n1c(=O)[nH]c(C)c(Br)c1=O (centres undefined)	–	inactive	inactive	inactive	inactive	inactive	inactive	inactive	–	–	–	–	–	–
CCOP(=O)(OCC)Oc1nc(Cl)c(Cl)cc1Cl	–	inactive	inactive	inactive	–	inactive	inactive	inactive	39.1 µM (active)	inactive	–	–	–	–
CC1(C)CCC(=Cc2ccc(Cl)cc2)C1(O)Cn1cncn1 (centres undefined)	–	inactive	inactive	inactive	inactive	inactive	inactive	inactive	–	inactive	inactive	–	–	–
O=c1n(Cl)c(=O)n(Cl)c(=O)n1Cl	–	inactive	inactive	inactive	inactive	inactive	inactive	inactive	–	–	inactive	–	–	–
CCOc1nc(F)cc2nc(S(=O)(=O)Nc3c(Cl)cccc3Cl)nn12	–	inactive	inactive	inactive	inactive	inactive	inactive	inactive	–	inactive	–	–	–	–

From PubChem BioAssay (EPA / NIEHS)
